# Measured values as given in the supplement of paper PMC5499739.
# Over roughly 16,000 sequences, “Z-score” has its median near -0.37; the highest 2% begin near 3.2. Only a selection was taken, and the highest values are over-represented in it overall.
# System: RBM10 RRM1-ZnF (GST-tagged construct)
# Assay: RNAcompete 7-mer binding Z-score; higher = stronger binding preference
# Description: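 RNAcompete: 20 pmol GST-tagged RBM10 RNA-binding constructs were incubated with a designed RNA pool of about 241,000 sequences up to 41 nt (1.5 nmol) on glutathione beads for 30 min at 4 °C and washed. Bound RNAs were identified by microarray hybridisation. Each RNA 7-mer is scored by a one-sided Z-score of its enrichment, computed over probes that contain the 7-mer within longer pool sequences.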
row,Sequence,RNAcompete 7-mer binding Z-score
1,AGGGUUU,2.56
2,CGGGUGC,1.85
3,UGAGGAG,1.86
4,GCGGUUA,1.32
5,AGCAUAA,-0.292
6,AGGGUUC,0.985
7,UCAACAC,-0.461
8,UCGAGCG,0.0723
9,UUAGGGU,2.78
10,GUGGGUU,3.11
11,ACGUCAU,-0.513
12,GGGAAUG,3.93
13,GACUAAC,-0.626
14,CCAACAC,-0.5
15,ACUCGGG,0.667
16,CUGCGCU,-0.633
17,GAGCGGC,1.44
18,CCCGAGG,0.384
19,ACGCUCG,-0.636
20,GAGGAUG,3.1
21,GGGGAAU,3.41
22,GUGGAGU,2.67
23,AUAGGGG,3.9
24,CUAUCGG,-0.5
25,UCUCCCC,-0.587

row,Sequence,RNAcompete 7-mer binding Z-score
1,CCAUGGU,0.254
2,GGCGCAU,0.183
3,GGAGGUG,3.72
4,AACUUCC,-0.919
5,CAAAAGG,0.888
6,GGGGAUC,2.29
7,UGGGAGC,2.86
8,UCACUUC,-0.824
9,GAUAUGG,3.3
10,GUAUGGG,4.25
11,AGGUGGG,3.76
12,CGGUUGA,1.01
13,UGGAACG,2.13
14,GGGAGCC,0.917
15,GUGGGAG,4.08
16,AACGCUG,-0.5
17,CCUGAUC,-0.792
18,UUUAGGC,-0.321
19,GGGAUGA,4.17
20,AGGAGGA,2.25
21,CUAGGGG,2.46
22,UGGGGGG,4.02
23,GGGUAUC,2.04
24,CGCUUAU,-0.649
25,UUUUAAC,-0.818

row,Sequence,RNAcompete 7-mer binding Z-score
1,GGACAGU,0.842
2,AUGAGGU,1.9
3,UUUCGUA,-0.779
4,CUUGGGG,1.44
5,GAUGGGG,4.43
6,CUACAAC,-0.668
7,GCGAAGG,2.06
8,UGACCCC,-0.246
9,UGGAAGU,1.79
10,AGGGAAA,4.7
11,AACAACC,-0.72
12,GGGGGCA,2.92
13,GCGAAAA,0.0528
14,CGCCAUA,-0.594
15,UUACGCU,-0.5
16,AGUGGGA,4.13
17,AAGGCCA,-0.00896
18,GCUCAAG,-0.386
19,ACUACUG,-0.428
20,UAAGGCG,1.03
21,AACAGAA,-0.0447
22,UUAUACA,-0.542
23,AAUUCAG,-0.496
24,UUACUAC,-0.707
25,AAACCAA,-0.548

row,Sequence,RNAcompete 7-mer binding Z-score
1,UAGGGUG,4.81
2,UGGGAGA,2.78
3,CUGAAUG,-0.285
4,CAUGGGU,2.24
5,UAGGGCU,1.42
6,CUGAAGG,1.22
7,GAUAUAU,-0.178
8,AAGGGGC,3.13
9,GGGGCGU,2.64
10,UUGGUCA,0.0788
11,UGGGUCG,2.09
12,GAUGGAG,3.52
13,ACUGGGU,2.06
14,GGGUGAU,3.22
15,CUCAAAU,-0.698
16,UUGAGGG,3.4
17,CACCUAU,-0.902
18,CUUAGUG,-0.282
19,AAUGGUU,2.44
20,CACGUGG,0.566
21,UAGUGGA,1.54
22,CGAGGUU,0.846
23,CGUGAGG,1.35
24,AGGGUCA,1.14
25,GCCGUUA,-0.607

row,Sequence,RNAcompete 7-mer binding Z-score
1,GGAGGCU,1.41
2,GCCAGCG,-0.0544
3,GGAAAAG,3.24
4,AGCUUAC,-0.639
5,CAGGUGA,1.49
6,UUCCAUC,-0.675
7,CAGCGUC,-0.623
8,UGUAGGA,1.7
9,CCUCGCU,-0.681
10,UGGGGGA,3.71
11,CGGUGGG,3.2
12,CGAGGGC,1.06
13,CCCCGAC,-0.0772
14,GGGGAAC,2.42
15,AGUGGAC,1.34
16,GAGGUGA,2.56
17,UGAGGGG,3.64
18,UCGGGAA,1.33
19,CGAACGG,1.21
20,AAAGGUA,3.05
21,GAGGUAA,2.23
22,AUAGCCU,-0.724
23,UCUGACG,-0.535
24,AGAUGAG,1.43
25,GGGGUGU,4.3

row,Sequence,RNAcompete 7-mer binding Z-score
1,GGAAAAA,1.86
2,UGGUGGC,1.8
3,AUGUGGU,1.52
4,AAGGGCA,2.78
5,GAGGGAG,3.2
6,GAGGGAA,3.42
7,GGCGGGC,2.11
8,GGAUGUG,3.43
9,GUGUGGA,2.98
10,AGGGAUG,4.59
11,AAACCCC,-0.597
12,UAUGGGG,3.4
13,GGGGGAU,3.32
14,GGGGAUG,4.52
15,GGGCUCA,0.485
16,GUUGCGU,0.257
17,AAAAGCG,0.378
18,GGGAGGA,3.47
19,GUUGGGG,4.26
20,UAUGUGA,0.118
21,AGGUUGG,3.06
22,UCAGAUC,-0.604
23,GGGGUCA,2.86
24,UGACACG,0.0138
25,CUAUGGG,1.13

row,Sequence,RNAcompete 7-mer binding Z-score
1,AGAGCGC,-0.568
2,CUACUGA,-0.659
3,CGGCGGG,2.07
4,GUAGGAC,1.4
5,CCGCACC,-0.509
6,GGGGGGC,2.37
7,UAAUGGG,2.84
8,ACCCACU,-0.675
9,GUGUGGU,2.39
10,GAGAUGU,0.361
11,CACGCGC,-0.366
12,CAGUAUU,-0.646
13,UUGGUGG,2.48
14,CAUUUAC,-0.85
15,GUCGGCU,-0.0252
16,AAGCUGG,0.904
17,GAGAGGG,2.7
18,UAGCGGC,-0.132
19,UAGGGCG,2.22
20,GUAGGGU,4.46
21,CGGUCUU,-0.607
22,AGGGGAC,2.18
23,AGGAGGU,2.47
24,UCGAAGA,-0.171
25,AAUUGGG,2.54

row,Sequence,RNAcompete 7-mer binding Z-score
1,AUUUUCG,-0.87
2,GGAAUGG,4.85
3,UAUGGCG,0.537
4,GCGUCAC,-0.0252
5,AUUGGGU,2.9
6,UUAGGGG,2.4
7,UGGGCAG,2
8,ACAGGGU,2.94
9,UGCUAGA,-0.233
10,CAUGAGG,1.03
11,AGCUGGA,0.8
12,GAGUGGU,2.46
13,UGUGGUG,1.84
14,AGGGAAG,4.53
15,AGGAAUG,2.25
16,GAAUGAC,0.16
17,ACUAGUG,0.0983
18,GCGUUUA,-0.535
19,UACAGGU,0.881
20,UAAGGUG,2.16
21,UAGGGGU,3.9
22,GUCCGGA,0.0625
23,UUGCACU,-0.639
24,AUAGGCG,0.781
25,UGACUCA,-0.48

row,Sequence,RNAcompete 7-mer binding Z-score
1,AGUAGGA,2.8
2,CAUUCUU,-0.789
3,AGCAUUC,-0.694
4,GAGGGUU,3.03
5,UGUGGGG,3.96
6,UCCAGAG,-0.35
7,GUAGUCA,0.157
8,UAAACAA,-0.392
9,GGGCAGA,2.45
10,GGCUUAA,-0.0122
11,CAGGGAG,2.8
12,UUGUUUG,0.0138
13,CAGCAAG,-0.0804
14,GAGGGUA,3.95
15,GUAUCUC,-0.594
16,GGGGAGU,2.84
17,ACAGAGG,1.59
18,AAUGGCU,0.303
19,AGGGUGU,3.11
20,UGCGGGG,3.26
21,UACCAAC,-0.668
22,UGUAGGG,3.6
23,AGGAGGG,3.53
24,UAGGGUA,3.47
25,GCCCAUA,-0.805

row,Sequence,RNAcompete 7-mer binding Z-score
1,ACUUAUG,-0.655
2,ACGGGAU,2.02
3,UAGUCAU,-0.444
4,GUUUCAC,-0.597
5,GGUGGUU,2.61
6,AGGAUAG,2.16
7,AUACGAA,-0.194
8,GGUGAGG,4.5
9,UGGAUGG,4.14
10,AGGAAGG,4.31
11,ACUAGGG,2.03
12,AGGGUGC,2.6
13,AAGGGGA,4.47
14,CGAGCGG,3.69
15,CCAUCUG,-0.772
16,CCUUACG,-0.818
17,GUUUUAC,-0.591
18,UCUAAGG,-0.00896
19,GCUGGGU,2.3
20,CCGACGC,-0.477
21,AACCAUC,-0.763
22,CCGGGGA,1.27
23,UAGGUUG,2.09
24,CAGGGUC,1.09
25,AGAAGAG,1.64

row,Sequence,RNAcompete 7-mer binding Z-score
1,CUCGCAG,-0.11
2,UAGAAGG,3.12
3,ACGGGGU,4.07
4,GUGAAGG,3.74
5,AGCUAUG,-0.168
6,GAGGCAC,0.628
7,GGUGGGC,3.3
8,UGUACUA,-0.415
9,CAAAACG,-0.119
10,UCGUGGG,2.53
11,AGGGAAU,3.05
12,AUGGGUA,3.54
13,CGGGGGU,3.46
14,AAUGGAC,2.03
15,CAGGGGG,2.94
16,AAGGAAC,2.26
17,UAUACGU,-0.357
18,UUGUGGG,2.83
19,GAGAAUC,0.0593
20,GUGGGGA,4.7
21,UCUGCAG,-0.629
22,GGGGACG,2.55
23,GGGGAUU,2.75
24,CAGGUAG,2.32
25,AUCGGUG,0.894

row,Sequence,RNAcompete 7-mer binding Z-score
1,UAAAUAU,-0.425
2,AUGGGUG,4.03
3,AGAAGAA,1
4,CCUCCUC,-0.542
5,UGUCGUA,-0.311
6,CCCUGGA,-0.123
7,ACACUUG,-0.535
8,GGUAUGA,2.19
9,ACAGGCC,-0.0512
10,AACCCCA,-0.483
11,CCGGGGU,2.08
12,CUGGGAG,1.66
13,GGGCUAU,0.849
14,GUUCUAA,-0.552
15,GUAGGGA,3.87
16,CGUCCCG,-0.594
17,AGAACGG,1.53
18,UUCACGG,-0.448
19,CAGGGGU,3.01
20,UGUGGGC,2.06
21,CUGGGGC,0.901
22,AAACACC,-0.6
23,UGUAGAG,0.923
24,UAGUCGA,-0.191
25,GAUGUUA,-0.116

row,Sequence,RNAcompete 7-mer binding Z-score
1,AUAGAAU,-0.132
2,GAAAGGU,4.51
3,GAGUGGA,3.26
4,GGACGGG,4.52
5,AUGGGAC,2.09
6,AGAGGGA,2.09
7,GAUGGAC,1.78
8,AGGGGGG,2.76
9,UUGCCGU,-0.659
10,GGGAGUA,2.53
11,UGUCUCG,-0.649
12,CGGAAGA,0.923
13,GUAGGUA,2.15
14,CAGGGAU,2.36
15,GGGGGGU,3.81
16,CUGGGUU,1.53
17,AAAUGGC,1.05
18,UAACUGA,-0.295
19,UGAAAAG,0.381
20,GGGCGGG,3.66
21,CUGGGGG,2.28
22,CUCGCAC,-0.587
23,GAGGAAA,2.27
24,GCCUGCU,-0.724
25,GCGGUUG,1.42

row,Sequence,RNAcompete 7-mer binding Z-score
1,GCCAGAC,-0.386
2,CGAACGA,-0.123
3,AAGGAGG,4.7
4,GCAGGGA,2.92
5,GGAGCGC,1.27
6,AUCUAAA,-0.451
7,GUGGGAU,3.68
8,GGGGGAG,3.22
9,ACCCGGU,-0.415
10,UGACUCG,-0.487
11,UUUCGUC,-0.811
12,AUUCAAA,-0.662
13,CUGGGGU,2.18
14,GGGCAGC,1.32
15,GAAAAGG,4.26
16,GGUUGAG,3.3
17,GAUCCUC,-0.883
18,AAGGGCU,1.62
19,AUGUGGG,3.84
20,UGUGUCG,0.043
21,AAAUUCA,-0.668
22,GGGUUAG,4.38
23,AGGCGCA,0.0528
24,AUGUAAG,0.397
25,UGGGUUG,3.04

row,Sequence,RNAcompete 7-mer binding Z-score
1,AUGGAGA,2.62
2,GGGAUAC,2.5
3,GUAGGAG,3.43
4,GUUCGCA,-0.652
5,GUGAGGC,1.53
6,GGAGAGG,3.41
7,GAGGUGC,1.81
8,AGGUGAU,1.8
9,GCAGGAA,1.77
10,AAGGAUA,2.99
11,GGGAAGA,3.86
12,AUGGAUG,3.28
13,GGUGGCA,2.02
14,AAGGUGC,2.39
15,CGAGGGA,2.84
16,UUCUUAG,-0.698
17,AAGGGAA,4.37
